Source: PubChem BioAssay (NCI)
Compounds without any hit were thinned out: in the full panel of roughly 79,000, 15% have a hit. Values without a mark were called inactive. Calls of active or inactive are those of the source. No stated cut-off is given here; in the data, active means growth inhibition above about 70%; inactive means the rest.

Key:
[1] = NCI Yeast Anticancer Drug Screen. Data for the rad50 strain (AID 155);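 further: 0% = growth of vehicle-only cultures of the same strain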; conditions: S. cerevisiae rad50 strain growth inhibition, active compounds read high
In short: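 Cells are treated with compound, grown, and their growth is then scored against vehicle-only cultures of the same repair-deficient yeast strain.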

[2] = NCI Yeast Anticancer Drug Screen. Data for the mec2-1 strain (AID 157); conditions: S. cerevisiae mec2-1 strain, active compounds read high
In short: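 mec2-1 yeast strain, carrying an alteration in DNA damage repair or cell cycle control, was exposed to compounds; growth inhibition was measured relative to vehicle-treated controls.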

[3] = NCI Yeast Anticancer Drug Screen. Data for the sgs1 mgt1 strain (AID 161);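 further: 0% = growth of cultures given vehicle only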; conditions: S. cerevisiae sgs1 mgt1 strain, active compounds read high
In short: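 Growth of a repair-deficient yeast mutant was monitored after compound treatment and expressed as inhibition relative to vehicle-treated cultures.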

[4] = NCI Yeast Anticancer Drug Screen. Data for the cln2 rad14 strain (AID 165);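 further: 0% = growth equal to vehicle treated cultures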; conditions: S. cerevisiae cln2 rad14 strain, active compounds read high
In short: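 Yeast carrying cln2 and rad14 alterations (cell cycle control and DNA damage repair) were exposed to compounds. Growth inhibition was measured against vehicle-treated controls.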

[5] = NCI Yeast Anticancer Drug Screen. Data for the bub3 strain (AID 167); conditions: S. cerevisiae bub3 mutant strain, active compounds read high
In short: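 Part of a panel of yeast mutants defective in DNA damage repair or cell cycle regulation. Each strain is grown with compound, and inhibition is calculated relative to solvent-treated cultures.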

[6] = NCI Yeast Anticancer Drug Screen. Data for the mlh1 rad18 strain (AID 175); conditions: S. cerevisiae mlh1 rad18 strain growth inhibition, active compounds read high
In short: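 Growth inhibition of the yeast strain was measured after compound exposure and expressed relative to vehicle-treated controls. The strain carries defined defects in DNA damage repair.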

[7] = at 5.0 µM (retest, dose inferred, filed as 0.5)
[8] = at 50.0 µM (retest, dose inferred, filed as 5.0)

| Compound | growth inhibition [1, 7] | growth inhibition [1, 8] | growth inhibition ([1]; at 50.0 µM) | growth inhibition [2, 7] | growth inhibition [2, 8] | growth inhibition ([2]; at 50.0 µM) | growth inhibition [3, 7] | growth inhibition [3, 8] | growth inhibition ([3]; at 50.0 µM) | growth inhibition [4, 7] | growth inhibition [4, 8] | growth inhibition ([4]; at 50.0 µM) | growth inhibition [5, 7] | growth inhibition [5, 8] | growth inhibition ([5]; at 50.0 µM) | growth inhibition [6, 7] | growth inhibition [6, 8] | growth inhibition ([6]; at 50.0 µM) |
| --- | --- | --- | --- | --- | --- | --- | --- | --- | --- | --- | --- | --- | --- | --- | --- | --- | --- | --- |
| C=CCc1cc(Cl)ccc1O | 1% | 51% | 37.6% | -2% | 27% | 79% (active) | 1% | 40% | 83.5% (active) | 1% | 14% | 61.2% | 0% | 19% | 38.7% | 1% | 51% | 36.4% |
| CC(C)(C)SC(=O)C1(C)OC1c1ccc([N+](=O)[O-])cc1 (stereo not given) | -6% | 45% | 53% | -4% | -3% | 67.8% | -5% | 51% | 62.3% | 5% | -2% | -20.8% | 0% | 13% | 29.8% | -5% | 49% | 79.8% (active) |
| CC(=O)N(C)c1ccc(/C=C2\C=Cc3ccccc32)cc1 | 9% | 91% (active) | 41.2% | 4% | 94% (active) | 39.7% | 10% | 93% (active) | 26.3% | -4% | 81% (active) | 32.8% | 7% | 94% (active) | 72.2% (active) | 11% | 92% (active) | 56.3% |
| COc1ccc2ccccc2c1-c1c(O)ccc2ccccc12 | 0% | 80% (active) | 93.5% (active) | -5% | 71% (active) | 95.8% (active) | -2% | 63% | 97.2% (active) | -5% | 72% (active) | 93.3% (active) | -6% | 64% | 97.9% (active) | -8% | 78% (active) | 96% (active) |
| CC1CCN(C(=S)NNC(C)c2cc3ccccc3cn2)CC1 (stereo not given) | 45% | 97% (active) | 82.5% (active) | 60% | 98% (active) | 75.7% (active) | 80% (active) | 97% (active) | 88.6% (active) | 82% (active) | 97% (active) | 84.9% (active) | 71% (active) | 97% (active) | 85.8% (active) | 50% | 96% (active) | 86.8% (active) |
| O=C(O)Cc1cccc2cc3c(ccc4ccccc43)cc12 | 15% | 34% | 47.7% | 8% | 32% | 91% (active) | 11% | 47% | 10.1% | -2% | 44% | 96.6% (active) | 2% | 42% | 93.3% (active) | 8% | 44% | 96.7% (active) |
| COc1nc2nc(Cl)cc(C)c2c2ccccc12 (tested in a mixture with another compound) | 33% | 94% (active) | 98.1% (active) | 11% | 91% (active) | 65.2% | 8% | 76% (active) | 52.1% | 3% | 86% (active) | 71.8% (active) | 5% | 94% (active) | 78.5% (active) | 17% | 93% (active) | 54.2% |
| Cc1c2ncccc2cc2oc3ccccc3c(=O)c12 | 67% | 9% | 62.7% | 24% | 78% (active) | 14.8% | 37% | 6% | 24.4% | 16% | 37% | 13.8% | 15% | 75% (active) | 19.9% | 23% | 10% | 68.7% |
| CS(=O)(=O)OCCN(CCOS(C)(=O)=O)c1ccc(C=Nc2ccc3ccccc3c2)cc1 | 12% | 80% (active) | 86.7% (active) | 47% | 55% | 73.2% (active) | 6% | 45% | 71.1% (active) | -2% | 64% | 37.7% | -3% | 6% | 10.3% | 28% | 90% (active) | 95.3% (active) |
| O=C1OC2(c3ccc(O)cc3Oc3cc(O)ccc32)c2c1c(-c1ccccc1)c(-c1ccccc1)c(-c1ccccc1)c2-c1ccccc1 | 26% | 83% (active) | 76.7% (active) | 13% | 52% | 36.6% | 14% | 50% | 39.9% | -10% | 34% | -14.4% | -1% | 59% | 50.9% | 6% | 73% (active) | 62.8% |
| C=CCN1CCC(OC(=O)C(O)(/C=C\CC)C2CCCC2)CC1 (stereo not given) | 19% | 61% | 68.8% | 13% | 40% | 48.9% | 37% | 63% | 70.2% (active) | 17% | 75% (active) | 62.8% | 12% | 83% (active) | 61.6% | 7% | 67% | 59.5% |
| Cc1ccc(Nc2nc(C)c(C(=O)C/C(=N\NC(N)=S)C(=O)Nc3ccc(Cl)cc3C)s2)cc1 | -6% | 19% | 71.5% (active) | -12% | -3% | 17.2% | -3% | 11% | 82.3% (active) | -8% | 10% | 34.6% | -19% | 5% | 33% | 12% | -9% | 57.1% |
| CCOC(=O)CSC(=S)N1CCOCC1 | -3% | -2% | 37% | -2% | -10% | -9.1% | -4% | -6% | -10.6% | -5% | -9% | -32.2% | -1% | -6% | -3.9% | -2% | 0% | -29.2% |
| CC(O)c1cccnc1 (stereo not given) | 11% | -8% | 65.5% | 10% | 1% | 49.6% | 4% | -1% | 20% | 20% | 41% | 58.1% | -6% | 47% | 28.6% | -9% | 51% | 66% |
| C/C(=N\NC(=S)N1CCCCCC1)c1ccccn1 | 88% (active) | 99% (active) | 91.5% (active) | 86% (active) | 99% (active) | 92.6% (active) | 77% (active) | 99% (active) | 92.3% (active) | 67% | 98% (active) | 89.7% (active) | 87% (active) | 99% (active) | 92.1% (active) | 90% (active) | 98% (active) | 92% (active) |
| Cc1c2[nH]c3ccc(Br)cc3c2c(C)c2[nH]ccc(=O)c12 | -5% | 72% (active) | 98.9% (active) | -8% | 59% | 98.7% (active) | -17% | 28% | 99% (active) | -26% | 57% | 97% (active) | 2% | 81% (active) | 98.3% (active) | -11% | 96% (active) | 96.8% (active) |
| CC1(c2ccc(F)cc2)OC(=O)c2c1ccc1ccccc21 (stereo not given) | -7% | 68% | 56.2% | -5% | 78% (active) | 42.8% | 0% | 81% (active) | 56.5% | -15% | 70% (active) | -2.35% | -6% | 88% (active) | 72.6% (active) | -9% | 84% (active) | 29.5% |
| C=CS(=O)(=O)c1ccc(Cl)cc1 | -116% | 97% (active) | 99.7% (active) | -19% | 98% (active) | 99.7% (active) | -23% | 98% (active) | 99.2% (active) | -42% | 98% (active) | 99.1% (active) | -34% | 98% (active) | 99.4% (active) | -73% | 97% (active) | 99% (active) |
| OC(c1cc(-c2ccccc2)nc2cc(Cl)ccc12)C1CCCCN1 (stereo not given) | -2% | -3% | 8.7% | -3% | 3% | 26.1% | -1% | -2% | 37% | -5% | -4% | 15% | -2% | -5% | 75% (active) | -2% | -3% | 53.6% |
| CCC1CCC2C3CC=C4CC(OC(C)=O)C(N)CC4(C)C3CCC12C (stereo not given) | 6% | 96% (active) | 93% (active) | 9% | 94% (active) | 92.3% (active) | 4% | 93% (active) | 89.2% (active) | 45% | 95% (active) | 91.3% (active) | -5% | 95% (active) | 85.6% (active) | 12% | 94% (active) | 91.8% (active) |
